Measured values reported in PubChem BioAssay.
For part of these data: Potency and affinity values are given separately. Calls of active or inactive are those of the source.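 Rule for the calls, unless noted: active = membrane potential signal rise above negative control mean plus 3 SD in both duplicates, also active in the earlier TRPC4 screen; inactive = the rest.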

How the values were obtained:
[1] = system: TRPC4 beta (transient receptor potential cation channel C4), mouse; test: TRPC4 cation channel opening, retest – cell-based, Fluo4 calcium, HEK293 TRPC4beta/mu-opioid, duplicates, 10 µM, confirmation (AID 2426;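 active = fluorescence ratio normalized to control raised more than 50% in primary screen plus both repeat runs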;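 for activation: percent rise of integrated ratio over buffer wells lacking compound which define 0%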); settings: Fluo4 calcium fluorescence, at 10 µM; active compounds read high
[2] = system: transient receptor potential cation channel C4 beta (TRPC4), mouse; test: TRPC4 cation channel opening, second retest – cell-based, second round, Fluo4, HEK293 TRPC4beta/mu-opioid, 1 µM, confirmation (AID 2461;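 active = primary screen active and over 50% activation in each of two duplicate runs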;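 for activation: 0% = wells without test compound as baseline of integrated fluorescence ratio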); settings: Fluo4 calcium fluorescence, at 1 µM; active compounds read high
[3] = system: TRPC4 (transient receptor potential cation channel C4 beta), mouse; test: potentiation of DAMGO EC20 TRPC4 response – cell-based, second round, Fluo-4, HEK293 TRPC4beta/mu-opioid, 1 µM, confirmation (AID 2554;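 active = primary screen hit whose fluorescence ratio, in both repeats, exceeds the weak agonist control mean by 3 SD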); settings: DAMGO EC20, Fluo-4 calcium flux, at 1 µM; active compounds read high
[4] = system: TRPC4 beta (transient receptor potential cation channel C4), mouse; test: potentiation of DAMGO EC20 TRPC4 response – cell-based, Fluo-4, HEK293 TRPC4beta/mu-opioid, confirmation (AID 2555;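 active = primary screen hit whose calcium fluorescence ratio, in both repeats, exceeds the weak agonist control mean by 3 SD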); settings: DAMGO EC20, Fluo-4 calcium flux, at 10 µM; active compounds read high
[5] = target: Short transient receptor potential channel 4 (Mus musculus) (UniProt Q9QUQ5); test: blockers of DAMGO-evoked TRPC4 calcium flux – cell-based, Fluo4, HEK293 TRPC4beta/mu-opioid, confirmation (AID 2636;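 active = calcium signal cut by more than 3 SD below the full-agonist control yet still positive, in both repeats and the earlier primary screen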); settings: at 10 µM; active compounds read high
Short transient receptor potential channel 4 (Mus musculus), sequence (Q9QUQ5 whole entry, looked up): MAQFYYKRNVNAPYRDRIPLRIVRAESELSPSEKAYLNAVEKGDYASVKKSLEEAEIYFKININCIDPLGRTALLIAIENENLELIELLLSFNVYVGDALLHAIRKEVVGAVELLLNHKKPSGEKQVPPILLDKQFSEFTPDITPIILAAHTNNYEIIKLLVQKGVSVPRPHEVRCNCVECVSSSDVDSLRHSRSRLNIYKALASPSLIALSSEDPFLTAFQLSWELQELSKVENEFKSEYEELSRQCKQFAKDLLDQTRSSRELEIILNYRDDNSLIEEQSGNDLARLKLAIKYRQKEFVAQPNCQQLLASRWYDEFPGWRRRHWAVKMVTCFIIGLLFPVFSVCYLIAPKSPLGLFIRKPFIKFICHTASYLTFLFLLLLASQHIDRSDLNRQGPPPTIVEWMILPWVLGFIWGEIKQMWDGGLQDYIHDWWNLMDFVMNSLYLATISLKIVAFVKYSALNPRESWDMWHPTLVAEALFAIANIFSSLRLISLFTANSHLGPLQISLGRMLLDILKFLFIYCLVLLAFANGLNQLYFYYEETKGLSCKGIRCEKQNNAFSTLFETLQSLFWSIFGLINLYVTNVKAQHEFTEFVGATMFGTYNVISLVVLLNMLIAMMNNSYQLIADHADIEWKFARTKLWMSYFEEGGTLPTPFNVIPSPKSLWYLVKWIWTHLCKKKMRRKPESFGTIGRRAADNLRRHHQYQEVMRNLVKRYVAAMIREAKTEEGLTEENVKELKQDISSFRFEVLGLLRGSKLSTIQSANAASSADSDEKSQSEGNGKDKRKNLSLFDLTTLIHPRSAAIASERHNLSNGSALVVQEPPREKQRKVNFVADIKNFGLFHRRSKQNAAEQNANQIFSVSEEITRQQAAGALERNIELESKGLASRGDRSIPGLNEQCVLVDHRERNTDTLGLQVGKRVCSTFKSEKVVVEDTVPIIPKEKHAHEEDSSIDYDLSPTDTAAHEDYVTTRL

[6] = target: Short transient receptor potential channel 4 (Mus musculus) (UniProt Q9QUQ5); test: blockers of DAMGO-evoked TRPC4 calcium flux – cell-based, second round, Fluo4, HEK293 TRPC4beta/mu-opioid, 1 µM, confirmation (AID 2637;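 active = calcium signal ratio cut to more than 3 SD under the fully stimulated control mean yet still positive, in both repeats and the primary screen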); settings: at 1 µM; active compounds read high
[7] = target: Short transient receptor potential channel 4 (Mus musculus) (UniProt Q9QUQ5); test: potentiation of DAMGO-evoked TRPC4 calcium signal – cell-based, HEK293 TRPC4/mu-opioid, Fluo-4 calcium, EC20 DAMGO, dose response (AID 434941;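 active = earlier screen potentiator hit that boosts the TRPC4 ion channel at some dose, with a dose response; inactive = no potentiation, no dose response, or not a prior hit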;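 note: calcium entry triggered by an EC20 dose of DAMGO at the co-expressed mu-opioid receptor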)
[8] = target: Short transient receptor potential channel 4 (Mus musculus) (UniProt Q9QUQ5); test: block of DAMGO-driven TRPC4 calcium entry – cell-based, HEK293 TRPC4/mu-opioid, Fluo-4 calcium, dose response (AID 434942;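 active = primary screen inhibitor hit that blocks the TRPC4 channel at some tested dose, yielding a dose curve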)
[9] = target: Short transient receptor potential channel 6 (Mus musculus) (UniProt Q61143); test: TRPC6 blockade by TRPC4 inhibitor hits – cell-based, HEK293, membrane potential dye, duplicate, selectivity assay for TRPC4 inhibitor project, confirmation (AID 434948;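 active = active in primary screen and both duplicates, each dropping signal beyond three positive-control SD with fluorescence still positive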); settings: HEK293 TRPC6, membrane potential dye fluorescence, at 10 µM, stimulated with maximal-effect acetylcholine; active compounds read high
Short transient receptor potential channel 6 (Mus musculus), sequence (Q61143 whole entry, looked up): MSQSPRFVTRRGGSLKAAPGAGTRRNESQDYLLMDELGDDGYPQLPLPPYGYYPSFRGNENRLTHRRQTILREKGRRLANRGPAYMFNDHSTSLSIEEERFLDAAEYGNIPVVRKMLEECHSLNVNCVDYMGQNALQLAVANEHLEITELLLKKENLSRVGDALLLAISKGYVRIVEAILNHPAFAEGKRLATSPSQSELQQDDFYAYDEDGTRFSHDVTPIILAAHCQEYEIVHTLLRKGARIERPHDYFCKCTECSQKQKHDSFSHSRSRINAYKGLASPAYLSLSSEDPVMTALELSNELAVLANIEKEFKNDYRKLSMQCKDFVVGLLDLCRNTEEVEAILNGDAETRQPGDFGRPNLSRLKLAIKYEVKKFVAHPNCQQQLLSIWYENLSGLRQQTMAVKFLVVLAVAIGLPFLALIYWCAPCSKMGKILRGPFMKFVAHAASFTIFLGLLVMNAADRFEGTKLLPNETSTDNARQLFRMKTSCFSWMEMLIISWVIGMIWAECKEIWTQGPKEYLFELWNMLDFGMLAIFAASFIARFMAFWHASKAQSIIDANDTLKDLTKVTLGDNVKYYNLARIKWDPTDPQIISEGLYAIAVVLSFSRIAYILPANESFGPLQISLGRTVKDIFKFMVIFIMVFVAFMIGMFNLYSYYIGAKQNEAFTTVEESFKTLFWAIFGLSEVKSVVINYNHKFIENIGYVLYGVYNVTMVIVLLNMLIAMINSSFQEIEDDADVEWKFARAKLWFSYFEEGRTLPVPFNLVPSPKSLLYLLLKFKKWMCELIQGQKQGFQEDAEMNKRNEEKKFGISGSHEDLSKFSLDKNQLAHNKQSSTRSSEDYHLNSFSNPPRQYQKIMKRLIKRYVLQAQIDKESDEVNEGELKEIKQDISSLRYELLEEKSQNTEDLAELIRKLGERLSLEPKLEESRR

[10] = target: Short transient receptor potential channel 6 (Mus musculus) (UniProt Q61143); test: TRPC6 opening by TRPC4 activator hits – cell-based, HEK293, membrane potential dye, duplicate, selectivity assay for TRPC4 activator project, confirmation (AID 434950); settings: HEK293 TRPC6, membrane potential fluorescence, at 10 µM; activation: active compounds read high; outcome: activation;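 for activation: 0% = buffer only wells and 100% = acetylcholine maximal-effect wells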
[11] = target: Short transient receptor potential channel 6 (Mus musculus) (UniProt Q61143); test: positive modulators of mouse TRPC6 channel – HEK293 cells, membrane potential dye, duplicate, selectivity assay for TRPC4 potentiator project, confirmation (AID 434952;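 active = compound raising the membrane signal above positive-control mean plus 3 SD in both repeats, and a primary screen hit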); settings: HEK293 TRPC6, membrane potential dye fluorescence, at 10 µM, maximal acetylcholine added after compound; active compounds read high
[12] = target: Short transient receptor potential channel 4 (Mus musculus) (UniProt Q9QUQ5); test: calcium flux activators in TRPC4/5HT1a cells, counter-screen for TRPC4 activator project, cell-based, second counter screen, HEK293 TRPC4/5HT1a, Fluo-4 (AID 434977;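 active = calcium signal rise above buffer-control mean plus 5 SD in both duplicates, and also a hit in the primary screen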;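 for activation: plate controls were assay buffer for no effect and maximal serotonin response for full effect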); settings: Fluo-4 calcium flux, at 10 µM; active compounds read high
[13] = serotonin-gated TRPC4 signal block – cell-based, second counter screen, HEK293 TRPC4/5HT1a, Fluo-4, counter-screen for TRPC4 inhibitor project, confirmation (AID 434978;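 active = primary screen active whose calcium signal fell more than 3 SD beyond the full-serotonin control mean in both duplicate plates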;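 note: serotonin given first at submaximal then at maximal dose after compound preincubation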); settings: Fluo-4 calcium flux, at 10 µM, serotonin added to trigger calcium flux; active compounds read high
[14] = system: TRPC4 (mouse), co-expressed with 5HT1a in HEK293; test: enhancement of serotonin-evoked TRPC4 response – cell-based, second counter screen, HEK293 TRPC4/5HT1a, Fluo-4, counter-screen for TRPC4 potentiator project, confirmation (AID 434979;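 active = signal rise over 3 SD above mean of control wells given weak agonist, in both repeats and first screen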); settings: Fluo-4 calcium flux, at 10 µM, serotonin added at its EC20 dose; active compounds read high
[15] = nonspecific calcium rise without TRPC4 – cell-based, HEK293 mu-opioid receptor line, counter-screen for TRPC4 activator project, confirmation (AID 449723;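 active = hit in primary screen, with calcium signal over 5 SD above buffer well mean in both duplicates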;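 note: counter screen cells carry the mu-opioid receptor alone and lack TRPC4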); settings: HEK293 mu-opioid cells, Fluo-4 calcium fluorescence, at 10 µM; active compounds read high
[16] = nonspecific potentiation of DAMGO calcium response – cell-based, HEK293 mu-opioid receptor line, counter-screen for TRPC4 allosteric potentiator project, confirmation (AID 449724;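 active = calcium signal rise more than 3 SD above the low-dose agonist control mean, in both duplicate plates and the primary screen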); settings: HEK293 mu-opioid receptor cells, Fluo-4 calcium flux, at 10 µM, compound added before EC20 DAMGO stimulus; active compounds read high

CCCc1c(O)nc(SCCN(CCC)CCC)[nH]c1=O
active: activation [1] 96% | activation [12] 12.4% | potentiation [14] 23.3%
inactive: outcome [2] | outcome [3] | outcome [4] | outcome [5] | outcome [6] | outcome [7] | outcome [8] | outcome [9] | outcome [10] | outcome [11] | outcome [13] | outcome [15] | outcome [16]

CN(C)CCCN(C(=O)c1ccc(S(=O)(=O)N2CCCCCC2)cc1)c1nc2ccc(F)cc2s1
inactive: outcome [2] | outcome [3] | outcome [4] | outcome [5] | outcome [6] | outcome [7] | outcome [8] | outcome [9] | outcome [10] | outcome [11] | outcome [13] | outcome [14] | outcome [16]
active: activation [1] 278% | activation [12] 44.3% | activation [15] 27.1%

CN(C)C(CNC(=S)Nc1ccc(F)cc1)c1cccnc1 (stereo not given)
inactive: outcome [3] | outcome [4] | outcome [5] | outcome [6] | outcome [7] | outcome [8] | outcome [9] | outcome [11] | outcome [12] | outcome [13] | outcome [14] | outcome [15] | outcome [16]
active: activation [1] 95% | activation [2] 82% | activation [10] 28.5%

COC(=O)C1=C(C)N(Cc2ccccc2)C(=NCCc2ccccn2)N[C@H]1c1cccc(F)c1
inactive: outcome [2] | outcome [3] | outcome [4] | outcome [5] | outcome [6] | outcome [7] | outcome [8] | outcome [9] | outcome [11] | outcome [13] | outcome [14] | outcome [15] | outcome [16]
active: activation [1] 109% | activation [10] 77% | activation [12] 44.2%

CC(NCCC1(Cc2ccccc2Cl)CCOC(C)(C)C1)c1cccs1 (stereo not given)
active: activation [1] 89%
inactive: outcome [2] | outcome [3] | outcome [4] | outcome [5] | outcome [6] | outcome [7] | outcome [8] | outcome [9] | outcome [10] | outcome [11] | outcome [12] | outcome [13] | outcome [14] | outcome [15] | outcome [16]

Cc1cc(NC(=O)c2cnn3cccnc23)nn1CC(=O)Nc1cccnc1
active: potentiation [3] 22% | potentiation [4] 109% | potentiation [14] 72.1%
inactive: outcome [1] | outcome [2] | outcome [5] | outcome [6] | outcome [7] | outcome [8] | outcome [9] | outcome [10] | outcome [11] | outcome [12] | outcome [13] | outcome [15] | outcome [16]

Cc1ccc(C(=O)NC(=S)NNC(=O)c2ccccc2)cc1
active: activation [10] 31.5% | activation [12] 72.6% | activation [15] 12.1%
inactive: outcome [1] | outcome [2] | outcome [3] | outcome [4] | outcome [5] | outcome [6] | outcome [7] | outcome [8] | outcome [9] | outcome [11] | outcome [13] | outcome [14] | outcome [16]

CCOC(=O)[C@@H]1CCNC[C@@H]1c1ccccc1
inactive: outcome [3] | outcome [4] | outcome [5] | outcome [6] | outcome [7] | outcome [8] | outcome [9] | outcome [11] | outcome [12] | outcome [13] | outcome [14] | outcome [15] | outcome [16]
active: activation [1] 217% | activation [2] 83% | activation [10] 30.5%

O=C(CNS(=O)(=O)c1ccc2ccccc2c1)NCCc1ccccn1
active: activation [1] 110%
inactive: outcome [2] | outcome [3] | outcome [4] | outcome [5] | outcome [6] | outcome [7] | outcome [8] | outcome [9] | outcome [10] | outcome [11] | outcome [12] | outcome [13] | outcome [14] | outcome [15] | outcome [16]

Cc1cc(-c2ccc(C)c(S(=O)(=O)NCCCN(Cc3ccccc3)C(C)C)c2)on1
active: activation [1] 161% | activation [10] 44.5% | activation [12] 56.3%
inactive: outcome [2] | outcome [3] | outcome [4] | outcome [5] | outcome [6] | outcome [7] | outcome [8] | outcome [9] | outcome [11] | outcome [13] | outcome [14] | outcome [15] | outcome [16]

COc1cc(OC)cc(C(=O)NC2CCCN(Cc3ccc(Cl)cc3)C2)c1 (stereo not given)
inactive: outcome [2] | outcome [3] | outcome [4] | outcome [5] | outcome [6] | outcome [7] | outcome [8] | outcome [9] | outcome [11] | outcome [13] | outcome [14] | outcome [15] | outcome [16]
active: activation [1] 111% | activation [10] 44.5% | activation [12] 31.6%

Cc1ccc2oc(=O)c3cnn(CC(=O)NC4CCN(Cc5ccccc5)CC4)c3c2c1
active: activation [1] 68%
inactive: outcome [2] | outcome [3] | outcome [4] | outcome [5] | outcome [6] | outcome [7] | outcome [8] | outcome [9] | outcome [10] | outcome [11] | outcome [12] | outcome [13] | outcome [14] | outcome [15] | outcome [16]

CN(C)C(CNC(=O)c1ccc2ccccc2n1)c1ccccc1 (stereo not given)
inactive: outcome [2] | outcome [3] | outcome [4] | outcome [5] | outcome [6] | outcome [7] | outcome [8] | outcome [9] | outcome [11] | outcome [12] | outcome [13] | outcome [14] | outcome [15] | outcome [16]
active: activation [1] 61% | activation [10] 54%

Cc1cc(C)c(C)c(OCCCN(C)C)c1
active: activation [1] 152% | activation [2] 95% | activation [10] 67.5% | activation [12] 47.6% | potentiation [14] 15.7%
inactive: outcome [3] | outcome [4] | outcome [5] | outcome [6] | outcome [7] | outcome [8] | outcome [9] | outcome [11] | outcome [13] | outcome [15] | outcome [16]

O=C(c1sc2ccccc2c1Cl)N(Cc1ccco1)C1CCS(=O)(=O)C1 (stereo not given)
inactive: outcome [2] | outcome [3] | outcome [4] | outcome [5] | outcome [6] | outcome [7] | outcome [8] | outcome [9] | outcome [11] | outcome [12] | outcome [13] | outcome [14] | outcome [15] | outcome [16]
active: activation [1] 198% | activation [10] 57.5%
